According to PubChem BioAssay (NCI):
The panel holds about 83,000 compounds, 20% with a hit somewhere; the sample as a whole holds those more often.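 Results are percent growth after 48 hours of single-concentration exposure. 100 means growth as in untreated cells, lower positive values show inhibition; negative values down to -100 show cell death.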 A number with no mark means an inactive call. Active and inactive are the calls of the source. How the source made its calls: active means growth percent below 10; inactive means the rest.

Columns and labels:
Experiment in all cases: NCI-60 one-dose screen, 48 h (100 = growth as untreated, 0 = no growth, -100 = all killed)
Details in all cases: 10 µM unless noted
[1] = system: NCI-H23 lung
[2] = system: NCI-H226 lung
[3] = system: NCI-H322M lung
[4] = system: HOP-62 NSCLC
[5] = system: NCI-H460 lung
[6] = system: HOP-92 NSCLC
[7] = system: NCI-H522 lung
[8] = system: A549/ATCC NSCLC
[9] = system: 786-0 renal
[10] = system: COLO 205 colon
[11] = system: DU-145 prostate
[12] = system: K-562 leukemia
[13] = system: MALME-3M melanoma
[14] = system: MDA-MB-231 breast
[15] = system: RXF 393 renal
[16] = system: SF-268 CNS
[17] = system: SF-295 CNS
[18] = system: SF-539 CNS
[19] = system: UACC-257 melanoma
[20] = system: M14 melanoma

Structure (SMILES) | growth [1] | growth [2] | growth [3] | growth [4] | growth [5] | growth [6] | growth [7] | growth [8] | growth [9] | growth [10] | growth [11] | growth [12] | growth [13] | growth [14] | growth [15] | growth [16] | growth [17] | growth [18] | growth [19] | growth [20]
NS(=O)(=O)c1ccc(N2N=C(c3ccc(NC(=O)Nc4ccccc4)cc3)CC2c2ccc(Br)cc2)cc1 (stereo not given) | -95.2% (active) | -84.2% (active) | -87.3% (active) | -70.3% (active) | -83.9% (active) | -87% (active) | -79.7% (active) | -57.7% (active) | -85.7% (active) | -53.5% (active) | -7.86% (active) | 16.7% | -97.1% (active) | -94.8% (active) | -96.4% (active) | -29.7% (active) | -64.9% (active) | -99.2% (active) | -16.8% (active) | -69.2% (active)
Clc1ccccc1Nc1nnc(-c2c[nH]c3ccccc23)o1 | 22.2% | 43.9% | 47.1% | 27.2% | 16% | 43.9% | -25.1% (active) | 22.1% | 36% | -33.6% (active) | 21.5% | 6.76% (active) | 41.9% | 16% | -5.74% (active) | 48.5% | 9.04% (active) | -43.6% (active) | 65% | 22.8%
COc1cc(C2CC(c3ccc(S(=O)(=O)NCCNc4nc(N(C)C)nc(N5CCOCC5)n4)cc3)=Nc3c(N)nc(N)nc3N2)cc(OC)c1OC (stereo not given) | 97.4% | 85.1% | 79.8% | 90.8% | 104% | 92.7% | 90.1% | 98.3% | 94.3% | 116% | 109% | 92.5% | 92.6% | 80.8% | 85.7% | 89.6% | 94.4% | 96.8% | 99.8% | 101%
O=C(CSc1nc2ccccc2c(=O)[nH]1)Nc1ccccc1C(=O)O | 104% | 102% | 101% | 97.8% | 118% | 118% | 107% | 112% | 107% | 124% | 129% | 97.8% | 79.4% | 94.6% | 99.4% | 94.1% | 101% | 92.7% | 103% | 105%
C[C@@H]1[C@H]2C[C@@H](C[C@H]1NCc1nc3ccccc3n1C1CCCCCC1)C2(C)C | 33% | 57.2% | 95.4% | 88.3% | 56.3% | 28.9% | 22.9% | 71.8% | 63.4% | 58.7% | 88.3% | 24.1% | 51.4% | 77.8% | 19% | 75.6% | 57.6% | 77.1% | 64.7% | 61%
O=C(OCCOCCO)N(c1cccc(Br)c1)c1nc(SCCN2CCOCC2)nc2c1cnn2CC(Cl)c1ccc(Br)cc1 (stereo not given) | -0.582% (active) | 32.1% | 50.9% | 32.9% | 8.55% (active) | 30.9% | -40.9% (active) | 15.2% | -4.79% (active) | -42.3% (active) | 41.3% | 2.12% (active) | -29.1% (active) | 1.49% (active) | -30% (active) | 5.17% (active) | -66.6% (active) | -25.2% (active) | 2.33% (active) | -14.1% (active)
COc1ccc(C(=O)NNC(=O)CSc2nc3sc4c(c3c(=O)n2-c2ccc(Cl)cc2)CCCC4)cc1 | 63.2% | 33.1% | 73.5% | 18.7% | 87.2% | 60.8% | 59% | 86.7% | 102% | 118% | 89% | 56.7% | 60.3% | 44% | 82.2% | 84.3% | 94.7% | -55.2% (active) | 100% | 77.4%
Cc1cc(C2(c3cc(C)c(OCC(O)CNc4c(C)n(C)n(-c5ccccc5)c4=O)cc3C(C)C)OC(=O)c3ccccc32)c(C(C)C)cc1OCC(O)CNc1c(C)n(C)n(-c2ccccc2)c1=O (stereo not given) | 34.7% | 42% | 61% | 52% | 18.2% | -9.82% (active) | 8.24% (active) | 22.4% | 24.2% | 10.6% | 50.7% | 4.53% (active) | 26.3% | -36.5% (active) | 1.98% (active) | 32.6% | 24% | 38.9% | 27.5% | 29.2%
